42 molecules from PubChem BioAssay AID1851 (National Center for Advancing Translational Sciences (NCATS), 2009) can be followed below.

“And” between values parts separate entries of the source, which are not always exact repeats. Equal entries are not always repeated. About 4,000 (25%) of roughly 16,000 compounds were called active. Roughly 26% stayed inconclusive and do not appear here. Calls come from the whole dose curve; as a rule, active = well fitted curve in the direction sought with a large enough effect; inconclusive = small, poorly fitted or top-dose-only effect, or effect the other way; inactive = no such curve, though single readings can be large or run the other way. A selection follows. Where a structure was tested more than once in an assay, its records may differ in their call.

The term AC50 denotes the concentration giving half of the maximal activity seen.
% is set by controls: 0 for no effect and ±100 for the full control effect.

The target of this test is Cytochrome P450 2C9 (Homo sapiens) (UniProt P11712). As to the kind of experiment: Cytochrome panel assay with activity outcomes. The following applies: recombinant CYP, pro-luciferin dealkylation, luminescence, p450-cyp2c9; series mostly up to 57.1 µM; activity, negative = inhibition: at the top concentration.
Cytochrome P450 2C9 (Homo sapiens), sequence (P11712 whole entry, looked up): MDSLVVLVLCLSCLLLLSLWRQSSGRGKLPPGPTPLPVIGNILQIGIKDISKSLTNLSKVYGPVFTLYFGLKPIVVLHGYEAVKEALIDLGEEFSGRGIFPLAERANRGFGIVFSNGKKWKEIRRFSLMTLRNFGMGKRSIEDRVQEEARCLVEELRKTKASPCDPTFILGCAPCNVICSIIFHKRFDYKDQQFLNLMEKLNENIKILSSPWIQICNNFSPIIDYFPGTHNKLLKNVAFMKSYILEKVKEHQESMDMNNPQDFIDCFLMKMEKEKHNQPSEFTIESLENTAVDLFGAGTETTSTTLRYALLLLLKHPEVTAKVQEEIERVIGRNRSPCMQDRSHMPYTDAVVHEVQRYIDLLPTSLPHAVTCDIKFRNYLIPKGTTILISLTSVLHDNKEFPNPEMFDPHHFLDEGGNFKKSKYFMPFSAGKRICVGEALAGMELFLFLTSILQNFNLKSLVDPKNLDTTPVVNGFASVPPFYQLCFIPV
Take `O=C1Nc2ccccc2/C1=N/c1sc2c(c1C(=O)NCCc1ccccc1)CCCC2`: the AC50 is 3980 nM (active).

Consider `COC(=O)N1CCC2(CCCN(C(=O)Nc3ccc(OC)cc3)C2)CC1`, for which the “activity, negative = inhibition” value is -12% (inactive).

Take `NC(=O)c1ccc[n+](CC(=O)OCCC23CC4CC(CC(C4)C2)C3)c1`: the “activity, negative = inhibition” value is 3.71% (inactive).

As for `CS(=O)(=O)Nc1cccc(-c2ccc3ncnc(NC4CC4)c3c2)c1`, the activity, negative = inhibition is -17.7% [at 2.29 µM] (inactive).

On to `Cc1noc(C)c1-c1ccc2ncnc(NCc3ccccc3)c2c1`, for which the activity, negative = inhibition is -8.92% [at 2.29 µM] (inactive).

As for `CCOC(=O)C1=C(C)NC(C)=C(C(=O)OC)[C@@H]1c1cccc([N+](=O)[O-])c1`, the AC50 is 316 nM (active).

As for `CCN1C(=O)[C@H]2[C@H]3[C@H](O)[C@H](O)C/C(=N/O[C@@H](C)c4cn([C@H](CO)Cc5ccccc5)nn4)[C@@H]3CC[C@@H]2C1=O`, the activity, negative = inhibition was -13.4% [at 11.4 µM] (inactive) and 2.69% [at 11.4 µM] (inactive).

Turning to `COc1ccccc1CN1CCCC2(CCNCC2)C1`, the “activity, negative = inhibition” value is -6.14% (inactive).

In the case of `COC(=O)[C@@H]1C[C@H]1[C@@H](NC(=O)c1cc(C)nn1C)c1ccccc1`, the “activity, negative = inhibition” value is -53.8% (inactive).

Consider `CO[C@H]1COC(=O)[C@H](C)COC(=O)[C@@H](Cc2ccccc2)NC(=O)C/C=C\[C@H]1C`, for which the “activity, negative = inhibition” value is -8.74% [at 11.4 µM] (inactive).

Consider `CCOC(=O)c1cc(-c2ccccc2)sc1NC(=O)C(C)(C)C`, for which the “activity, negative = inhibition” value is -29.5% (inactive).

Take `Cc1ccc(C(=O)ON=C2CCN(S(=O)(=O)c3ccccc3)CC2)cc1`: the “activity, negative = inhibition” value is 13.9% (inactive).

For `COC(=O)c1c(-n2c(C)cc(C=O)c2C)sc2c1CCCC2`, the AC50 was 1120 nM (active).

Consider `COc1ccc2[nH]cc(CCNc3ccnc(-c4ccccc4C(F)(F)F)n3)c2c1`, for which the activity, negative = inhibition was -28.2% [at 2.29 µM] (inactive).

Consider `Cc1ccc(NCCC(=O)c2ccc(Cl)c(Cl)c2)cc1`, for which the “activity, negative = inhibition” value is -17.4% (inactive).

With `CC(C)(CC(=O)Nc1ccccc1)C(=O)O`, the activity, negative = inhibition was 4.33% [at 11.4 µM] (inactive).

In the case of `Cc1c(/C=N/NC(=O)c2ccc3c(c2)OCO3)cnn1C`, the “activity, negative = inhibition” value is -16.9% (inactive).

Take `O=c1[nH]c(SCc2cccc([N+](=O)[O-])c2)nc2nc[nH]c12`: the “activity, negative = inhibition” value was 4.13% [at 11.4 µM] (inactive).

Consider `CCN1CCN(C(=O)CCc2nc3ccccc3c(=O)[nH]2)CC1`, for which the AC50 result is “inactive”.

On to `COc1ccc(-c2cc([C@H](O)[C@@H]3CCCCN3)c3ccccc3n2)cc1`, for which the activity, negative = inhibition is 3.54% [at 11.4 µM] (inactive).

Consider `CO[C@H]1COC(=O)C/C=C\[C@@H](C)[C@H](OC)COC(=O)CCC[C@@H]1C`, for which the activity, negative = inhibition was 9.38% [at 11.4 µM] (inactive).

`CC1(C)OC[C@@H]2O[C@H](n3cnc4c(N)nc(Cl)nc43)[C@@H](OS(C)(=O)=O)[C@@H]2O1`: the activity, negative = inhibition was 2.13% [at 11.4 µM] (inactive).

On to `Nc1nonc1-c1noc(CCCN2C(=O)c3ccccc3C2=O)n1`, for which the “activity, negative = inhibition” value was -29.3% (inactive).

On to `C#CCN1C(C)=C(C(=O)OC)[C@@H](c2cccc([N+](=O)[O-])c2)C(C(=O)OCC)=C1C`, for which the half-maximal activity concentration (AC50) was 316 nM (active).

`CCOC(=O)c1sc2nc3c(cc2c1N)COC(C)(CC)C3` (configuration not stated): the AC50 was 10000 nM (active).

On to `CCOC(=O)C1=C(C)NC(C)=C(C(=O)OC)[C@H]1c1cccc([N+](=O)[O-])c1`, for which the concentration at half-maximal activity (AC50) was 158 nM (active).

Consider `Cc1ccc(C(=O)/C=C/c2c[nH]c3ccccc23)cc1`, for which the concentration at half-maximal activity (AC50) was 2820 nM (active).

As to `NC(=NC1C2CC3CC(C2)CC1C3)Nc1ccc(I)cc1` (configuration not stated), the “activity, negative = inhibition” value is 15.5% (inactive).

As for `Clc1cccc(Cl)c1NC1=NCCN1`, the AC50 result is “inactive and 7.94 µM (active)”.

For the molecule `CCNC(=S)N1CC(C)OC(C)C1` (configuration not stated), the “activity, negative = inhibition” value is -4.79% (inactive).

`Cc1sc(N/N=C/c2cccnc2)nc1-c1ccccc1`: the AC50 was 355 nM (active).

`CCOC(=O)c1cnn(-c2nc(-c3ccc(F)cc3)cs2)c1C(F)(F)F`: the AC50 is 12600 nM (active).

Consider `CN(C)S(=O)(=O)Oc1cccc(C(=O)Nc2ccccc2Cl)c1`, for which the AC50 is 5010 nM (active).

For the molecule `CCOC(=O)c1cnn(-c2nc(-c3cccc(F)c3)cs2)c1C(F)(F)F`, the AC50 was 2240 nM (active).

Consider `CSc1nsc(SCc2ccc(Cl)cc2)n1`, for which the AC50 was 355 nM (active).

Regarding `O=C(NCc1ccccc1Cl)c1cnccn1`, the “activity, negative = inhibition” value is -20.1% (inactive).

Consider `O=C(O)[C@H](Cc1ccc(O)c([N+](=O)[O-])c1)N1C(=O)c2ccccc2C1=O`, for which the activity, negative = inhibition was 0.788% [at 11.4 µM] (inactive).

For the molecule `O=c1c2ccccc2nnn1CSc1ccc2c(c1)OCCO2`, the AC50 was 7940 nM (active).

Regarding `Cc1cc2ccccc2c[n+]1CC(O)C[n+]1cc2ccccc2cc1C`, the activity, negative = inhibition was 8.36% [at 11.4 µM] (inactive).

For `CCCCOC(=O)Nc1ccccc1C(=O)OC`, the “activity, negative = inhibition” value is -31.8% (inactive).

Regarding `CC(C)n1c(=O)c2c(O)cc(=O)oc2c2ccccc21`, the “activity, negative = inhibition” value is -4.52% (inactive).

For the molecule `COc1cc([C@H]2c3cc4c(cc3[C@@H](O)[C@@H]3COC(=O)[C@H]23)OCO4)cc(OC)c1OC`, the concentration at half-maximal activity (AC50) was 6310 nM (active).
